SMILES strings stand for the structures. Compounds without any hit were thinned out: in the full panel of roughly 83,000, 20% have a hit.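 Single-dose data. Exposure time 48 hours. Values below 10 considered active.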 Unmarked numbers belong to inactive results. Active and inactive are the calls of the source.

The text below walks through data of PubChem BioAssay (NCI).

Some test systems named below: NCI-H23 lung; NCI-H226 lung; NCI-H322M lung; HOP-62 NSCLC; NCI-H460 lung; NCI-H522 lung; A549/ATCC NSCLC; 786-0 renal; COLO 205 colon; DU-145 prostate; K-562 leukemia; MALME-3M melanoma; MDA-MB-231 breast; RXF 393 renal; SF-268 CNS; SF-295 CNS; SF-539 CNS; UACC-257 melanoma; M14 melanoma; HCT-15 colon.
Holding throughout (assay): NCI-60 one-dose screen, 48 h (100 = growth as untreated, 0 = no growth, -100 = all killed)
Conditions in all cases: 10 µM unless noted

Turning to `COc1cc(/C=C/C(=O)N2CCN(C(=O)/C=C/c3ccccc3)CC2)cc(OC)c1OC`, the growth is 108% with NCI-H23 lung; 102% in the test with NCI-H226 lung; 104% with NCI-H322M lung; 103% in the test with HOP-62 NSCLC; 105% in the test with NCI-H460 lung; 92.7% in the test with NCI-H522 lung. The growth in the test with A549/ATCC NSCLC was 99.8%; in the test on 786-0 renal it was 101%; in the test with COLO 205 colon it was 113%; with DU-145 prostate, 129%; in the test with K-562 leukemia, 97%; with MALME-3M melanoma, 97.8%. The growth is 85.6% with MDA-MB-231 breast; 125% in the test with RXF 393 renal; 111% in the test with SF-268 CNS; 110% with SF-295 CNS; 107% in the test on SF-539 CNS; 102% in the test with UACC-257 melanoma. Moreover, the growth in the test with M14 melanoma was 103%; in the test on HCT-15 colon it was 109%.

Turning to `COc1c(C)c2c(c(O)c1C/C=C(\C)CCC(=O)OCCN1CCOCC1)C(=O)OC2`, the growth in the test on NCI-H23 lung is 19.4%; in the test with NCI-H226 lung it was 50.2%; with NCI-H322M lung, 33.2%; in the test on HOP-62 NSCLC it was 34.9%; in the test on NCI-H460 lung, 2.48% (active); in the test with NCI-H522 lung, -3.49% (active). Also, the growth was 5.79% (active) in the test with A549/ATCC NSCLC; 24.7% in the test on 786-0 renal; 38.1% in the test with COLO 205 colon; 36.4% in the test on DU-145 prostate; 25.5% in the test on K-562 leukemia; 38.8% with MALME-3M melanoma. For the same compound, the growth in the test on MDA-MB-231 breast is 37.9%; in the test with RXF 393 renal, 51.9%; in the test with SF-268 CNS, 28.9%; in the test with SF-295 CNS, 18.2%; with SF-539 CNS, 34.7%; in the test on UACC-257 melanoma it was 7.21% (active). Besides, the growth in the test on M14 melanoma was 19.8%; in the test on HCT-15 colon, 15.5%.

With `C=C(C[C@@](O)(C(=O)Oc1ccccc1)C(=O)C1CCCCC1)c1ccccc1`, the growth was 103% with NCI-H23 lung; 108% in the test on NCI-H226 lung; 112% in the test with NCI-H322M lung; 108% in the test with HOP-62 NSCLC; 107% in the test on NCI-H460 lung; 91.8% in the test on NCI-H522 lung. Besides, the growth was 92.2% with A549/ATCC NSCLC; 98.9% in the test with 786-0 renal; 120% with COLO 205 colon; 110% in the test with DU-145 prostate; 107% in the test on K-562 leukemia; 101% with MALME-3M melanoma. Further, the growth with MDA-MB-231 breast is 99.9%; in the test with RXF 393 renal it was 91.4%; in the test on SF-268 CNS, 99.6%; with SF-295 CNS, 100%; in the test on SF-539 CNS, 98.4%; in the test with UACC-257 melanoma it was 92.8%. The growth in the test with M14 melanoma was 106%; in the test on HCT-15 colon, 109%.

Regarding `CC(=O)c1nc2ccccc2n1CCn1cc(CC(N)C(=O)O)c2ccccc21` (stereo not given), the growth in the test on NCI-H23 lung is 90.3%; in the test on NCI-H226 lung, 102%; in the test with NCI-H322M lung it was 93.6%; with HOP-62 NSCLC, 97.7%; in the test with NCI-H460 lung it was 115%; with NCI-H522 lung, 96.9%. The growth in the test with A549/ATCC NSCLC is 103%; in the test with 786-0 renal it was 115%; with COLO 205 colon, 103%; in the test with DU-145 prostate, 104%; with K-562 leukemia it was 92.5%; in the test with MALME-3M melanoma, 100%. The growth in the test with MDA-MB-231 breast was 77.3%; in the test on RXF 393 renal, 120%; with SF-268 CNS, 110%; with SF-295 CNS it was 110%; in the test with SF-539 CNS, 101%; in the test on UACC-257 melanoma it was 110%. Besides, the growth in the test with M14 melanoma was 103%; in the test with HCT-15 colon it was 96.3%.

On to `COc1cc(Oc2cc(-c3cccnc3)ccc2NC(=O)Nc2ccc(F)cc2F)cc(OC)c1OC`, for which the growth in the test with NCI-H23 lung is 99%; in the test with NCI-H226 lung, 97%; in the test with NCI-H322M lung, 112%; with HOP-62 NSCLC, 96.4%; in the test with NCI-H460 lung it was 99.1%; in the test on NCI-H522 lung it was 94.8%. In addition, the growth in the test on A549/ATCC NSCLC is 94.6%; in the test with 786-0 renal, 100%; in the test with COLO 205 colon, 96.9%; in the test on DU-145 prostate, 113%; in the test on K-562 leukemia, 96.6%; in the test with MALME-3M melanoma, 105%. Besides, the growth is 91.5% with MDA-MB-231 breast; 97.5% with RXF 393 renal; 107% in the test with SF-268 CNS; 110% with SF-295 CNS; 105% in the test with SF-539 CNS; 92.6% in the test on UACC-257 melanoma. In addition, the growth in the test with M14 melanoma was 110%; in the test on HCT-15 colon it was 111%.

Regarding `Cc1ccc(C(C)C)cc1NC(=O)Nc1ccc([N+](=O)[O-])cc1`, the growth in the test on NCI-H23 lung was -32.8% (active); with NCI-H226 lung it was 27.3%; with NCI-H322M lung, 43.2%; with HOP-62 NSCLC, -0.0828% (active); with NCI-H460 lung, -1.38% (active); in the test on NCI-H522 lung, -19.8% (active). Also, the growth with A549/ATCC NSCLC was 9.96% (active); in the test with 786-0 renal it was 8.79% (active); in the test with COLO 205 colon, -35.4% (active); in the test with DU-145 prostate, 12.2%; with K-562 leukemia, 18.2%; in the test on MALME-3M melanoma it was 6.64% (active). In addition, the growth was 35.6% in the test on MDA-MB-231 breast; 90.8% with RXF 393 renal; 29.9% in the test with SF-268 CNS; 4.2% (active) in the test on SF-295 CNS; 29% in the test with SF-539 CNS; -5.55% (active) with UACC-257 melanoma. Moreover, the growth in the test with M14 melanoma was 22.3%; in the test on HCT-15 colon, 10.7%.

For `O=c1cc(-c2cccnc2)oc2c1ccc1ccccc12`, the growth with NCI-H23 lung is 69.9%; with NCI-H226 lung, 91.5%; with NCI-H322M lung, 117%; with HOP-62 NSCLC, 88.6%; with NCI-H460 lung it was 70.4%; with NCI-H522 lung, 62%. Moreover, the growth in the test with A549/ATCC NSCLC was 65.6%; in the test on 786-0 renal, 81.3%; in the test on COLO 205 colon, 80.5%; in the test on DU-145 prostate, 88.6%; with K-562 leukemia it was 53.9%; in the test with MALME-3M melanoma, 156%. Moreover, the growth in the test with MDA-MB-231 breast was 70.7%; in the test on RXF 393 renal, 68%; in the test with SF-268 CNS, 54.8%; with SF-295 CNS, 70.1%; in the test with SF-539 CNS, 54.6%; with UACC-257 melanoma it was 82.9%. The growth is 103% in the test on M14 melanoma and 72.7% in the test on HCT-15 colon.

`NC(=O)N/N=C/c1ccc(Br)o1`: the growth in the test with NCI-H23 lung is 97.7%; in the test with NCI-H226 lung, 98.8%; in the test on NCI-H322M lung, 101%; in the test with HOP-62 NSCLC, 94.2%; in the test on NCI-H460 lung, 110%; in the test on NCI-H522 lung, 89.7%. Moreover, the growth in the test with A549/ATCC NSCLC was 106%; in the test on 786-0 renal, 105%; with COLO 205 colon it was 98.6%; with DU-145 prostate it was 110%; in the test on K-562 leukemia, 104%; with MALME-3M melanoma it was 106%. In addition, the growth in the test on MDA-MB-231 breast is 99%; with RXF 393 renal, 112%; with SF-268 CNS, 99.6%; in the test on SF-295 CNS it was 103%; in the test with SF-539 CNS, 101%; in the test on UACC-257 melanoma, 105%. Besides, the growth was 101% in the test with M14 melanoma and 96.1% in the test on HCT-15 colon.
